# From the supplement of paper PMC13380429
# How the values were obtained:
# [1] = test system: Vero E6 infected with SARS-CoV-2; assay: morphology score (similarity to uninfected cells); higher = more like uninfected cells; details: 24 h
# [2] = test system: Vero E6 infected with SARS-CoV-2; assay: SARS-CoV-2 infection rate relative to infected DMSO; higher = more infection, active = 60 or less; details: 24 h
SMILES,morphology score [1],SARS-CoV-2 infection rate [2]
CC1(C)CCC2=C(O1)c1ccccc1C(=O)C2=O [beta-lapachone] (10 µM),0.361,78.5% (inactive)
Nc1ccc(S(=O)(=O)Nc2nccs2)cc1 [sulfathiazole] (10 µM),0.0413,114% (inactive)
N=C(N)SCCc1ccc(OCc2ccc([N+](=O)[O-])cc2)cc1 (10 µM),0.268,85.5% (inactive)
C#CCC(Cc1cnc2nc(N)nc(N)c2n1)c1ccc(C(=O)N[C@@H](CCC(=O)O)C(=O)O)cc1 (some centres not stated) [pralatrexate] (10 µM),0.042,104% (inactive)
C[C@H](Oc1ccc(S(C)(=O)=O)cc1C(=O)N1CCN(c2ncc(C(F)(F)F)cc2F)CC1)C(F)(F)F [bitopertin] (10 µM),0.119,108% (inactive)
Nc1ccc(-c2nc3ccc(-c4nc5ccc(N)cc5[nH]4)cc3[nH]2)cc1 (10 µM),-0.218,108% (inactive)
CN(C)C/C=C/C(=O)Nc1cc2c(Nc3ccc(F)c(Cl)c3)ncnc2cc1O[C@H]1CCOC1 [afatinib] (0.833333 µM),-0.0622,114% (inactive)
Clc1cccc(-c2nnnn2Cc2cccnc2)c1Cl (10 µM),0.0426,99.5% (inactive)
O=[N+]([O-])c1cccc2cn[nH]c12 [7-nitroindazole] (10 µM),0.0542,100% (inactive)
CC(Cc1ccccc1)(NC(=O)CN)c1ccccc1 (configuration not stated) [remacemide] (10 µM),-0.124,113% (inactive)
O=C(Nc1c(Cl)cncc1Cl)c1ccc(OC(F)F)c(OCC2CC2)c1 [roflumilast] (10 µM),0.202,97% (inactive)
